# From PubChem BioAssay (NCI)
# The panel holds about 83,000 compounds, 20% with a hit somewhere; the sample as a whole holds those more often.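 Testing used 96-well plates and a 48-hour single-concentration exposure. Example: -40 means 40% of the starting cells died.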 Unmarked numbers belong to inactive results. Calls of active or inactive are those of the source. Rule for the calls: active = growth percent below 10; inactive = the rest.
# Tested on: IGROV1 ovarian
# Experiment: NCI-60 one-dose screen, 48 h (100 = growth as untreated, 0 = no growth, -100 = all killed)
# Settings: 10 µM unless noted
row,Structure (SMILES),growth
1,O=C1/C(=C/c2ccc(F)cc2)CN(C(=O)CCN2CCC(=NO)CC2)C/C1=C\c1ccc(F)cc1,-29.2% (active)
2,CC/C=C\C[C@H](O)C/C=C1/C(=O)C=C[C@@H]1C/C=C\CCCC(N)=O,10.4%
3,CC/C=C\C[C@H](F)C/C=C1/C(=O)C=C[C@@H]1C/C=C\CCCC(=O)OC,10.6%
4,Nc1nc2c(c3ncccc13)C(c1ccc(Cl)c(Cl)c1)Cc1ncccc1-2 (stereo not drawn),50.8%
5,Cn1c(=O)c2c(ncn2CC[N+](C)(C)C)n(C)c1=O,102%
6,O=C(O)c1cccc2c1-c1ccccc1C2=O,85%
7,CCOC(=O)C(C#N)C1CCCCC1 (stereo not drawn),101%
8,CCCCNP1(NCCCC)=NP(NCCCC)(NCCCC)=NP(NCCCC)(NCCCC)=NP(NCCCC)(NCCCC)=N1,30.7%
9,CC(=O)C1=C(O)C=C2Oc3c(C(=O)/C=C/c4cc(C(F)(F)F)cc(C(F)(F)F)c4)c(O)c(C)c(O)c3[C@]2(C)C1=O,-6.87% (active)
10,COc1ccc(OCC(=O)Nc2ccc(-c3nc4ccccc4s3)cc2C)cc1,35.2%
11,CCCCCCCCCC(=O)Oc1ccc(/C(=C(/C)c2ccccc2)c2ccc(OCCN3CCCC3)cc2)cc1,44.6%
12,COc1cccc(-c2nc3sccn3c2-c2ccnc(NCCCNS(=O)(=O)c3ccc(Cl)cc3)c2)c1,42%
13,CC/C=C\C[C@H](O)C/C=C1/C(=O)C=C[C@@H]1C/C=C\CCCC(=O)NC,7.71% (active)
14,COc1cccc(/C=C\C(=O)c2ccccc2)c1,2.47% (active)
15,C=C1CC2(OC1=O)C(=O)Nc1ccccc12 (stereo not drawn),63%
16,Cc1ccc2c(c1)C(=O)/C(=C/c1ccc(OCC(=O)c3ccccc3)cc1)O2,75.9%
17,CCN(C(=O)CN1CCN(c2cc3c(cc2F)c(=O)c(C(=O)O)cn3C2CC2)CC1)c1nc(-c2ccc(OC)cc2)cs1,67.4%
18,CS(CCCCN=C=S)=NC(=O)c1c(F)c(F)c(F)c(F)c1F (stereo not drawn),76.8%
19,Cc1ccccc1CCO,95.4%

row,Structure (SMILES),growth
1,O=C(O)c1c([N+](=O)[O-])cnc2ccccc12,106%
2,CC(=O)C1=C(O)C=C2Oc3c(C(=O)/C=C/c4cc(Cl)cc(Cl)c4)c(O)c(C)c(O)c3[C@]2(C)C1=O,-13.8% (active)
3,COc1cc(NC(N)=NCC(C)(C)COc2ccc(C(F)(F)F)cc2)cnc1C#N,43.9%
4,CC1=CC(=O)CC(C)(C)[C@@]1(O)/C=C/[C@@H](C)O,107%
5,OC(c1cc(-c2ccccc2)nc2ccc(Cl)cc12)C1CCCCN1 (stereo not drawn),53.4%
6,CCC(=O)OCc1cccc(OC)c1,81%
7,CCCCCCCCCCCCCC(=O)C(C)N (stereo not drawn),53.2%
8,CC1=C(C)C(=O)OC([C@](C)(O)[C@]2(O)CC[C@@]3(O)[C@@H]4C[C@H]5O[C@]56CC=CC(=O)[C@]6(C)[C@H]4CC[C@]23COC(=O)c2ccc(C)o2)C1 (stereo partly drawn),-54.4% (active)
9,C=C1CC[C@@H]2[C@](C)(COC(C)=O)[C@H](OC(C)=O)CC[C@@]2(C)[C@@H]1CC(Nc1ccc(S(=O)(=O)Nc2ccc(Cl)nn2)cc1)C1=CCOC1=O (stereo partly drawn),43.3%
10,CC(C)[C@H]1COC(=O)N1[C@@H]1C(=O)N([C@@H](CCC(=O)N2CCN(C3CCCC3)CC2)C(=O)N[C@@H]2CCCc3ccccc32)[C@@H]1/C=C/c1cccc(Br)c1,32%
11,Cc1cc(Cl)ccc1Nc1nc(C(F)(F)F)ccc1C(=O)N/N=C/c1ccc(F)cc1,8.97% (active)
12,Cn1c(=O)c2[nH]c(C(O)C(O)C(O)C(O)CO)nc2n(C)c1=O (stereo not drawn),106%
13,C(=N\Nc1ccccn1)/c1ccccn1,10.7%
14,COc1cccc(-c2cn3c(ccc4ccccc43)n2)c1,41.2%
15,COc1ccc2c(c1)C(=O)/C(=C/c1cccc(OCC(=O)Nc3nc4c(s3)CCCC4)c1)O2,-47.4% (active)
16,c1ccc(-c2nc(N3CCOCC3)c3c4c(sc3n2)CCCCC4)nc1,24%
17,COc1ccc(-c2cn3c(ccc4ccccc43)n2)cc1,78.3%
18,COc1cc(OC)c(/C=C/C(=O)c2c(OC)cc(OC)cc2OC)c(OC)c1,30.1%
19,COc1ccc(-c2cc(-c3ccc(N(C)C)cc3)nc(NC(=O)c3ccncc3)n2)cc1,95.2%
